Screens as filed in PubChem.
HPGD inh = HPGD (human) dehydrogenase inhibition; P15428; purified HPGD, NADH fluorescence kinetic, PGE2 substrate; Potency, µM, for the others: at the top dose activity change, negative = inhibition, usual class: inhibitors; 150,000 compounds, 4.3% hits; also: potency is read from the fitted curve at half-maximal effect
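NADH formation kinetics: reaction with 30 uM PGE2 and 1 mM NAD+ (final), 20 nM enzyme, Tris-HCl pH 8 with Tween 20, after 15 min compound preincubation at room temperature. Fluorescence change, last versus first of five reads.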
LMNA splice mod = LMNA splicing modulation; HeLa LMNA splicing GFP/RFP minigene ratio, 48 h; Potency, µM (doses to about 46.1 µM), for the others: at the top dose ratio change, negative = inhibition, usual class: inhibitors; 200,000 compounds, 0.01% hits; AID 1487; active = well fitted inhibition curve with a large enough effect in the signal ratio, with a control signal flat, not every such curve was filed as active; inconclusive = small, poorly fitted or top-dose-only effect, or effect the other way, or a change in a side signal; the % refers to the signal ratio; also: potency is read from the fitted curve at half-maximal effect
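Read-out is the ratio of GFP to DsRed2 object intensity, acquired by 488 nm laser-scanning cytometry on HeLa lamin A-EGFP minigene reporter cells. Compound incubation 48 hrs at 37 °C in Opti-MEM with 2% FBS; DMSO 0.5% final.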
PNC inhibitor = perinucleolar compartment assembly inhibition; PC3M PTB-GFP, PNC prevalence imaging, 16 h; stronger effect = lower value; activity change (PNC), negative = inhibition, % at 10 µM; 140,000 compounds, 3.1% hits;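 active = readout at or below -70, meaning at least 70% loss of cells showing the perinucleolar compartment, a nuclear body marking cancer cells; inconclusive = readout between -30 and a set limit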;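 also: plate controls were DMSO wells for no effect and camptothecin positive control wells for full effect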
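Compounds are pinned in duplicate onto adhered PC3M cells stably expressing GFP-tagged PTB and incubated 16 h at 37 C. Cells are then fixed, nuclei stained with Hoechst, and PNC-positive cells counted.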
ALDH1A1 block = inhibitors of human aldehyde dehydrogenase 1A1 | P00352 | Purified ALDH1A1, NADH fluorescence, propionaldehyde substrate | Potency, µM (top dose mostly 75.3 µM), for the others: at the highest dose activity, negative = inhibition, hits mostly inhibitors | 220,000 compounds, 7.3% hits | AID 1030;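 also: potency is read from the fitted curve at half-maximal effect; plate controls were no enzyme wells and a reference inhibitor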
Target sequence (P00352 whole entry, looked up): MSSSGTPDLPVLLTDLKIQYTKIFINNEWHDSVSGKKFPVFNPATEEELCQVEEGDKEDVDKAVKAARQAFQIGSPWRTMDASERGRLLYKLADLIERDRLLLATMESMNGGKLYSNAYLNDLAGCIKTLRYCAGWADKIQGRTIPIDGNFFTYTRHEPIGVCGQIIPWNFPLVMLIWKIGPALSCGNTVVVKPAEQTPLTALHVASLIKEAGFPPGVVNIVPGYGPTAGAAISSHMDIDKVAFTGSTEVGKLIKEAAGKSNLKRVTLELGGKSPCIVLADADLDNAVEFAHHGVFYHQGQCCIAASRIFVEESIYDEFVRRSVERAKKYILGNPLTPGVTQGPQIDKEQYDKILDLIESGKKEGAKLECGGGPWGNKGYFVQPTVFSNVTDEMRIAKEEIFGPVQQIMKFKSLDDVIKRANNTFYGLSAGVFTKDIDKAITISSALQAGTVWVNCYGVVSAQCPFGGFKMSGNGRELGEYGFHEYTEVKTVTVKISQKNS
KinaseGlo FLuc = counter-screen: inhibitors of Kinase-Glo firefly luciferase; Q27757; Kinase-Glo luciferase, ATP luminescence, 8 min; Potency, µM (top dose mostly 38.3 µM), without a hit: at the top dose activity change, negative = inhibition, hits mostly inhibitors; 200,000 compounds, 0.28% hits; AID 1379; active = well fitted inhibition curve with a large enough effect; inconclusive = small, poorly fitted or top-dose-only effect; also: potency is read from the fitted curve at half-maximal effect; nearly all actives have a fitted effect of over 60% in size
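Inhibition of Kinase-Glo luciferase light generation was assessed at 10 uM ATP in pH 7.2 imidazole buffer, with luminescence measured after eight minutes at ambient temperature.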
Starred values were filed as active, the others as inactive; ? = inconclusive; . = no result shown; [ ] = another dose, or the depositor's remark. Shown are actives, neighbours in structure and some others; about 10% of the full set was active somewhere. Unless noted, calls follow the shape of the dose curve; as a rule, active = well fitted inhibition curve with a large enough effect (not every such curve was filed as active); inconclusive = small, poorly fitted or top-dose-only effect, or another doubt; inactive = no such curve, though single readings can be large or run the other way. Unless noted, % is scaled to controls: 0 for no effect and ±100 for the full control effect.

SMILES	HPGD inh	LMNA splice mod	PNC inhibitor	ALDH1A1 block	KinaseGlo FLuc
O=C(NCCS(=O)(=O)N1CCN(c2ccccc2)CC1)C(c1ccccc1)c1ccccc1	.	-8%[46 µM]	.	.	.
O=C1CC(c2ccco2)CC(O)=C1C=NCCN1CCN(C(=O)Nc2ccc(Cl)cc2)CC1 (stereo not given)	-4%	3%	-99*	4%	-2%
COc1ccc2c(c1)O[C@@H](c1cccc(C(F)(F)F)c1)[C@H](OC(=O)N[C@H](C)C1CCCCC1)C2=O	0%	.	.	12%	-1%
Cc1csc2nc(CCNS(=O)(=O)c3ccccc3)cn12	.	8%[46 µM]	.	.	.
CC(=O)Nc1cccc(-c2nnc(SCC(=O)N3CCCCC3)n2C)c1	-22%	-20%	21	-13%	8%
Cc1ccc(-n2nnnc2Sc2ccc(S(=O)(=O)NCCN(C)C)cc2[N+](=O)[O-])cc1	-22%	?	22	?	-5%
O=C(NCCc1ccccn1)c1cc(-c2ccc(Cl)c(Cl)c2Cl)nc2ccccc12	-17%	?	?	4%	0%
CCn1c(C)cc(/C=C2/NC(=O)N(c3ccccc3)C2=O)c1C	.	?	.	13µM*	2%
[O-]/C(=C(\C(=S)Nc1cccc2ccccc12)[n+]1ccccc1)c1cccs1	.	9%[46 µM]	.	?	2%
CC(C)CO/N=C1/C[C@@H](O)[C@@H](O)[C@@H]2[C@H]3C(=O)N(c4ccc(F)cc4F)C(=O)[C@@H]3CC[C@@H]12	.	.	.	-3%[13.5 µM]	.
CCS(=O)(=O)c1ccc2oc(Nc3ccc(C(C)C)cc3)nc2c1	4µM*	-3%	28	4µM*	-2%
CCN(CC)c1ccc(/C=C2/C(=O)ON=C2C)cc1	-19%	-10%	6	1.5µM*	-3%
Cc1ccc(S(=O)(=O)NCCN=C(CN2CCOCC2)NS(=O)(=O)c2ccc(C)cc2)cc1	2%	-6%	?	1.6µM*	1%
O=C(Nc1c(C(=O)O)oc2ccc(Br)cc12)c1ccccc1	?	9%	31	28µM*	-4%
Cc1noc(C)c1CSc1ncnc2sc3c(c12)CCCCC3	?	3%	?	28µM*	-1%
COC(=O)c1sc(NC(=O)c2cc(-c3ccccc3)nc3ccccc23)c(C#N)c1C	3.5µM*	?	19	14µM*	0%
O=C(N/N=C1/C[C@@H](O)[C@@H](O)[C@@H]2[C@@H]3C(=O)N(Cc4ccccc4)C(=O)[C@H]3CC[C@H]12)OCc1ccccc1	.	.	.	14%[13.5 µM]	.
CCN1CCN(CCCN(Cc2ccco2)C(=S)Nc2ccc(Cl)c(C)c2)CC1	.	?	.	-4%	-1%
Cc1ccc(NS(=O)(=O)c2cc([N+](=O)[O-])ccc2NNC(=S)Nc2cccc(Cl)c2)c(C)c1	28µM*	?	-24	0.28µM*	-24%
O=C(Nc1ccc(Br)c(Cl)c1)c1ccco1	22µM*	-3%	?	-13%	-8%
CCC(C)NC(=O)C1CCC(=O)N(c2ccc3c(c2)OCO3)C1c1ccc(OC)cc1 (stereo not given)	-1%	-8%	-18	6.3µM*	-1%
CCCCC(=O)Nc1ccc(C(=O)N2CCN(C)CC2)cc1	14µM*	-9%	23	?	-5%
Cc1ccccc1NC(=O)CSc1nc(N)c2c3c(sc2n1)CSC(C)(C)C3	?	?	-2	-9%	1%
O=C(Nc1ccc2c(c1)CCC2)C1CCN(c2c3c(nc4ncnn24)CCC3)CC1	?	?	19	16µM*	2%
Cc1ccc(-c2nn3c(=O)cc(CN4CCN(C(=O)c5ccc(C(C)(C)C)cc5)CC4)nc3s2)cc1	.	-4%[46 µM]	.	.	.
SMILES	HPGD inh	LMNA splice mod	PNC inhibitor	ALDH1A1 block	KinaseGlo FLuc
O=C(NC1=C(NC2CCS(=O)(=O)C2)C(=O)c2ccccc2C1=O)c1ccccc1 (stereo not given)	.	.	.	20µM*	-6%
Cn1nc(C(=O)Nc2ccc3c(c2)OCCO3)cc1C(=O)O	.	.	.	-1%	11µM*
Cc1ncoc1C(=O)N1CCCC(C(=O)c2cccc(OC(C)C)c2)C1 (stereo not given)	.	.	.	25µM*	-4%
COc1cc(N2CCCC2)c(OC)cc1/C=c1/sc2nc3ccccc3n2c1=O	0%	6%	-15	16µM*	-14%
O=C(CCn1nc(-c2ccccc2)c2ccccc2c1=O)NCC1CCCO1 (stereo not given)	28µM*	?	5	?	1%
Cc1ccccc1NC(=S)NNc1ncc(C(F)(F)F)cc1Cl	-13%	?	-6	10µM*	16%
Cc1nc(NC(=O)c2cccnc2)ccc1Br	-7%	-12%	?	10%	-4%
COc1ccc(Nc2ncnc3sc(-c4ccccc4)cc23)cc1	?	20%	63	?	-6%
CC[C@H](C)[C@@H](NC(=O)O[C@@H]1Cc2cc(OC)ccc2O[C@H]1c1cccc(OC)c1)C(=O)OC	-2%	.	.	4%	-1%
C[C@@](Cc1ccccc1)(NC(=O)CN)c1ccccc1	-5%	.	.	-6%	3%
CCN1CCCc2cc(CN(CCN3CCOCC3)C(=S)Nc3cccc(C)c3)ccc21	.	-14%[46 µM]	.	7.9µM*	-1%
CSCCC(NC(=O)OC(C)(C)C)C(=O)Oc1ccc2c(=O)c(-c3ccc4c(c3)OCCO4)coc2c1 (stereo not given)	-16%	?	8	25µM*	0%
Cc1ccc(S(=O)(=O)NC(=O)Nc2ncc3c(n2)CC(c2ccco2)CC3=O)cc1 (stereo not given)	1%	-5%	-97*	?	-2%
Nn1c(Cc2cccc3ccccc23)nnc1SCCOc1ccc(Br)cc1	14µM*	?	8	?	-2%
Cc1nc2cnc(N3CCNCC3)nc2n(C2CC2)c1=O	?	.	.	?	-4%
CC(C)=CCCC1=CC[C@H](C(=O)O)[C@H](C(=O)O)C1	2%	.	.	3%	3%
CC(=O)Nc1ccc(S(=O)(=O)NCC2CCC(C(=O)NCCc3ccc(C)cc3)CC2)cc1 (stereo not given)	.	8%[46 µM]	.	.	.
Cc1cc(Cl)ccc1OCC(=O)NCc1ccncc1	-10%	4%	72	-3%	-6%
CCn1c(=S)[nH]c2scc(-c3cccs3)c2c1=O	.	12%[46 µM]	.	14µM*	0%
c1ccc(-c2ccc(-c3ccccn3)nn2)nc1	25µM*	?	-12	20µM*	10µM*
NC(=O)c1c(NC(=O)C2CCCO2)sc2c1CCCCC2 (stereo not given)	?	3%	-22	20µM*	-1%
O=C1CCC/C1=C/Nc1ccc(Cl)cc1	.	.	.	-5%	-3%
CCOC(=O)C1=C(C)C(c2ccccc2)NC(=S)N1 (stereo not given)	2%	-3%	29	2.5µM*	-5%
C[C@@H](CCc1ccc(O)cc1)NCCc1ccc(O)c(O)c1	1%	-13%	.	-4%	-3%
CCN1C(=O)c2cccc3c(NC(=O)c4ccc(S(=O)(=O)N(C)C)cc4)ccc1c23	-11%	?	-16	2.8µM*	0%
Nn1c(=O)c2ccccc2n2c(SCc3ccccc3)nnc12	-11%	13%	?	14µM*	-2%
C/C=C1/C2C=C(C)CC1(N)c1ccc(=O)[nH]c1C2 (stereo not given)	1%	.	.	3%	3%[39.9 µM]
CCCCC(=O)NC(=S)Nc1nnn(CCC)n1	.	?	.	0.5µM*	-3%
CC(=O)c1sc(NC(=O)COc2ccc(Cl)cc2Cl)nc1C	.	.	.	11µM*	2%
O=C(Nc1cccc(C(=O)N2CCCCC2)c1)c1nsc2ccccc12	.	-9%[46 µM]	.	.	.
